Assay results published in PubChem BioAssay (NCATS).
Results filed as inconclusive are left out. Unless noted, the call rests on the fitted dose curve; in most records, active means well fitted curve in either direction with a large enough effect (not every such curve was filed as active); inconclusive means small, poorly fitted or top-dose-only effect, or another doubt; inactive means flat fitted curve, though single readings scatter.

Key:
[1] = AP1 Signaling Pathway (AID 357); conditions: ME-180 AP-1-bla reporter, EGF-induced, beta-lactamase ratio, 5 h; at 17.2 µM (top of the series) unless noted;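 further: ME-180 reporter cells stimulated with EGF at its EC50 level; on the % scale 0 is the no-effect control and ±100 the full control effect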
Summary of the method: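 Cells are seeded overnight, exposed to compound titrations and an EC50 level of EGF for 5 hours at 37 °C, then loaded with CCF4 dye for 2.5 hours. Beta-lactamase activity under the AP-1 element is read as a blue/green ratio.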

[2] = NFAT Signaling Pathway (AID 444); conditions: Jurkat NFAT-bla M1, carbachol, beta-lactamase ratio, 5 h; at 17.2 µM (top of the series) unless noted;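 further: carbachol stimulus at about its EC50 of 1 µM final; on the % scale 0 is the no-effect control and ±100 the full control effect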
Summary of the method: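 Jurkat cells with NFAT-driven β-lactamase reporter and co-expressed M1 receptor, stimulated with carbachol (final 1 uM, ~EC50), compound titration, 5 h at 37 °C. CCF4 loaded 1 h at RT; 460/530 nm ratio gave %activity and AC50.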

[3] = Stat Signaling Pathway (AID 446); conditions: ME-180 SIE beta-lactamase reporter, IL-6 stimulated, 5 h; at 17.2 µM (top of the series) unless noted;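 further: ME-180 cervical cancer cells given 40 pM IL-6 alongside compound; SIE-controlled beta-lactamase reporter measured as 460/530 nm FRET emission ratio; on the % scale 0 is the no-effect control and ±100 the full control effect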
Summary of the method: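 Screening format detects activators and inhibitors alike: ME-180 SIE-bla cells stimulated at 40 pM IL-6 for 5 hrs with compound, then dual-emission beta-lactamase read at 405 nm excitation.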

[4] = biological target: Glucocorticoid receptor (Homo sapiens) (UniProt P04150); assay: GR-GFP Redistribution (AID 450;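 active means compounds whose dose series gives a full or clear partial fitted curve of increased nuclear translocation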; further: potency means the concentration at half of the fitted maximal effect)
Glucocorticoid receptor (Homo sapiens), sequence (P04150 whole entry, looked up): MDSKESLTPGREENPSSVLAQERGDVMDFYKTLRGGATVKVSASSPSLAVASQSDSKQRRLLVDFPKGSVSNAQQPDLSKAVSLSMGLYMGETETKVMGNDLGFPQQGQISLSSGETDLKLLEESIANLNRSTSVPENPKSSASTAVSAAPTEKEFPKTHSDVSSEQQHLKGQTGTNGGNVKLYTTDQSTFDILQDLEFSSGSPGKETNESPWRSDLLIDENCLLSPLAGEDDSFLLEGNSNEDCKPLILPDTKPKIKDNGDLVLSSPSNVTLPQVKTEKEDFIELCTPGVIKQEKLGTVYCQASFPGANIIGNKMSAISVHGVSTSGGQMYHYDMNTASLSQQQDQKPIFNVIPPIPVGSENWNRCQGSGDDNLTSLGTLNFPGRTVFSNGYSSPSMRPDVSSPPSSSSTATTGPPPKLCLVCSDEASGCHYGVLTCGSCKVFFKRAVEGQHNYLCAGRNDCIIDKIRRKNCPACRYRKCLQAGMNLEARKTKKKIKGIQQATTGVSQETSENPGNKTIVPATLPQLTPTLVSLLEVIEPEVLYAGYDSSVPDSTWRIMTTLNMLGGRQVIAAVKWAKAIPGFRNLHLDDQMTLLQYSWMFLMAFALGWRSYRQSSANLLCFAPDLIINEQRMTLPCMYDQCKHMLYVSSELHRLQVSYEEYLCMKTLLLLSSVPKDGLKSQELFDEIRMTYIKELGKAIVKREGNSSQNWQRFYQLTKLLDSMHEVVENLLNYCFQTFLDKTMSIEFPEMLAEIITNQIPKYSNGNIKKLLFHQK

CCOC(=O)c1[nH]c2ccc(C)cc2c1N
inactive: activity change, negative = inhibition [1] -6% | activity change, negative = inhibition [2] -1.75% | activity, negative = inhibition [3] -1.27% | Potency [4] > 20.6 µM

Cc1nn(C)cc1/C=N/O
inactive: activity change, negative = inhibition [1] 10.9% | activity change, negative = inhibition [2] -0.64% | activity, negative = inhibition [3] 4.83% | Potency [4] > 20.6 µM

CCCc1[nH]n(-c2nc3ccccc3s2)c(=O)c1C=NCCN1CCOCC1
inactive: activity change, negative = inhibition [1] -6.38% | activity change, negative = inhibition [2] -13.8% | activity, negative = inhibition [3] -4.13% | Potency [4] > 20.6 µM

COC(=O)c1cc(Br)c(=O)n(-c2cc(C)on2)c1
inactive: activity change, negative = inhibition [1] 8.72% | activity change, negative = inhibition [2] 12.9% | activity, negative = inhibition [3] 7.11% | Potency [4] > 20.6 µM

CCOC(=O)c1[nH]c2ccc(C)cc2c1N=CN(CC)CC
inactive: activity change, negative = inhibition [1] 7.82% | activity change, negative = inhibition [2] -21.2% | activity, negative = inhibition [3] 10.4% | Potency [4] > 20.6 µM

CC1(C)Nc2ccc(O)cc2-c2c1ssc2=S
inactive: activity change, negative = inhibition [1] -3.5% | activity change, negative = inhibition [2] 19.6% | activity, negative = inhibition [3] -16.8% | Potency [4] > 20.6 µM

CC1(C)Cc2ccccc2-c2c1c(=O)n(-c1ccccc1)c1nnnn21
inactive: activity change, negative = inhibition [1] -13.7% | activity change, negative = inhibition [2] -24.9% | activity, negative = inhibition [3] 2.44% | Potency [4] > 20.6 µM

Cn1c(=O)n(CCc2ccccc2)c(=O)c2c1ncn2Cc1ccccc1
inactive: activity change, negative = inhibition [1] -15.9% | activity change, negative = inhibition [2] -7.53% | activity, negative = inhibition [3] -18.1% | Potency [4] > 20.6 µM

Cc1c(C(=O)O)sc(=S)n1-c1ccccc1
inactive: activity change, negative = inhibition [1] 11% | activity change, negative = inhibition [2] 2.74% | activity, negative = inhibition [3] 4.36% | Potency [4] > 20.6 µM

CC(=O)N1CCN(C2c3cccc4cccc(c34)C2NS(=O)(=O)c2ccccc2)CC1 (stereo unspecified)
inactive: activity change, negative = inhibition [1] -3.48% | activity change, negative = inhibition [2] -9.38% | activity, negative = inhibition [3] 2.23% | Potency [4] > 20.6 µM

Cc1cc(=O)oc2c(CN3CCN(C)CC3)c(O)c(Cl)cc12
inactive: activity change, negative = inhibition [1] 16.9% | activity change, negative = inhibition [2] 25% | activity, negative = inhibition [3] 9.62% | Potency [4] > 20.6 µM

CC1(C)Cc2c(sc3nc4n(c(=N)c23)CCC4)CO1
inactive: activity change, negative = inhibition [1] -5.14% | activity change, negative = inhibition [2] -4.64% | activity, negative = inhibition [3] 4.33% | Potency [4] > 20.6 µM

CC(=O)[C@H]1[C@@H]2C(=O)N(c3cccc(Cl)c3)C(=O)[C@@H]2[C@H]2c3ccccc3C=CN21
inactive: activity change, negative = inhibition [1] -11% | activity change, negative = inhibition [2] -7.09% | activity, negative = inhibition [3] -13.6% | Potency [4] > 20.6 µM

Brc1ccc2c(c1)CNc1c(ncnc1N1CCOCC1)O2
inactive: activity change, negative = inhibition [1] -1.29% | activity change, negative = inhibition [2] -6.94% | activity, negative = inhibition [3] -3.65% | Potency [4] > 20.6 µM

Cc1cc(C)n(CC(=O)n2nc(C)cc2C)n1
inactive: activity change, negative = inhibition [1] 11.3% | activity change, negative = inhibition [2] -8.81% | activity, negative = inhibition [3] 8.01% | Potency [4] > 20.6 µM

Nc1nnc(CSCc2ccc(F)cc2)s1
inactive: activity change, negative = inhibition [1] 8.86% | activity change, negative = inhibition [2] -1.8% | activity, negative = inhibition [3] -2.21% | Potency [4] > 20.6 µM

COc1ccc(/C=C(/C#N)c2cccnc2)cc1OC
inactive: activity change, negative = inhibition [1] -13.8% | activity change, negative = inhibition [2] -0.696% | activity, negative = inhibition [3] 5.95% | Potency [4] > 20.6 µM

COC(=O)c1c(C)noc1-c1cc(C)on1
inactive: activity change, negative = inhibition [1] 10.7% | activity change, negative = inhibition [2] 10.8% | activity, negative = inhibition [3] 8.94% | Potency [4] > 20.6 µM

CCOC(=O)c1cc2c(=O)n3cccc(C)c3nc2n(Cc2cccnc2)c1=N
inactive: activity change, negative = inhibition [1] 13.7% | activity change, negative = inhibition [2] -26.5% | activity, negative = inhibition [3] 12% | Potency [4] > 20.6 µM
